In PubChem BioAssay (NCATS):
Where “and” joins values, the source holds several entries; their conditions need not be identical. Equal entries are not always repeated. Some compounds were tested as several samples or in several runs, with calls that do not always agree. Unmarked numbers belong to inactive results. Calls of active or inactive are those of the source. Unless noted, the call rests on the fitted dose curve; in most records, active means well fitted curve in the direction sought with a large enough effect; inconclusive means small, poorly fitted or top-dose-only effect, or another doubt; inactive means no such curve, though single readings can be large; an effect the other way counts as inactive or inconclusive.

Assays:
[1] = Cellular Toxicity (caspase-3) Jurkat (AID 655); settings: Jurkat caspase-3 activation, luminescence; caspase-3 activation: at 92.2 µM (top of the series), DMSO = 0%, tamoxifen = 100%;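 further: cells exposed to compound for 16 h at 37 °C before reading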
Method in brief: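 Jurkat cells (5000/well) in complete medium exposed 16 h at 37 C; caspase-3/7 activity read by Caspase-Glo luminescence after 20 min at room temperature. Normalized to DMSO and 100 uM tamoxifen; AC50 from Hill fits.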

[2] = Cellular Toxicity (caspase-3) H-4-II-E (AID 663); settings: H-4-II-E rat hepatoma, scaled: DMSO 0%, 100 µM tamoxifen 100%; at 92.2 µM (top of the series);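 further: cells exposed to compound for 16 hr before readout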
Method in brief: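 Apoptosis induction is scored as increased luminescence from caspase 3/7 substrate cleavage in rat hepatoma H-4-II-E cells exposed to compound for 16 hr. Activity is scaled between DMSO and 100 uM tamoxifen.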

[3] = MultiTox-Fluor Cytotoxicity Assay - LYMP1-001 - Dead Cells (AID 946); further: potency means the concentration at half of the fitted maximal effect
Method in brief: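 AC50 from Hill fit of concentration-response; data normalized to DMSO (basal) and 15 uM tetraoctylammonium bromide (100%). LYMP1-001 lymphoblastoid cells, 2500/well, 16 hr compound at 37 C; dead-cell protease fluorescence, Ex/Em 485/520.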

[4] = MultiTox-Fluor Cytotoxicity Assay - LYMP1-002 - Dead Cells (AID 960); further: nearly all actives have a fitted effect of over 60% in size; further: potency means the concentration at half of the fitted maximal effect
Method in brief: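 Human lymphoblastoid cells (LYMP1-002), 2500/well in complete medium, were exposed to compounds for 16 hr at 37 C. Dead-cell protease activity was read as bis-AAF-R110 fluorescence (Ex/Em 485/520), normalized to DMSO and 15 uM tetraoctylammonium bromide; AC50 from Hill fits.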

[5] = Cell Viability - LYMP2-004 (AID 966); further: nearly all actives have a fitted effect of over 65% in size; further: potency means the concentration at half of the fitted maximal effect
Method in brief: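 Human lymphoblastoid cells (2500/well) in complete medium were treated with compounds for 24 hr at 37 C, then intracellular ATP was measured by CellTiter-Glo luminescence. AC50 values came from Hill-equation fits of concentration-response data.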

[6] = Cell Viability - LYMP2-013 (AID 970); further: nearly all actives have a fitted effect of over 55% in size; further: potency means the concentration at half of the fitted maximal effect
Method in brief: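 Human lymphoblastoid cells, 2500/well, were preincubated 5 hr at 37 C, then treated with compounds for 24 hr at 37 C in complete medium. Intracellular ATP was read by CellTiter-Glo luminescence; AC50 from Hill-equation fits of concentration-response data.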

[7] = Cell Viability - LYMP2-014 (AID 983); further: nearly all actives have a fitted effect of over 50% in size; further: potency means the concentration at half of the fitted maximal effect
Method in brief: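 Human lymphoblastoid cells (2500/well) were pre-incubated 5 hr at 37 C, then exposed to compounds in complete medium for 24 hr at 37 C. Intracellular ATP was read by CellTiter-Glo luminescence after 30 min at room temperature; AC50 from Hill fits.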

[8] = Cell Viability - LYMP2-026 (AID 989); further: nearly all actives have a fitted effect of over 50% in size; further: potency means the concentration at half of the fitted maximal effect
Method in brief: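 Human lymphoblastoid cells (2500/well) in complete medium were preincubated 5 hr at 37 C, then exposed to compounds for 24 hr at 37 C. Cellular ATP was read by CellTiter-Glo luminescence; AC50 from Hill-equation fits of concentration-response data.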

[9] = target: Estrogen receptor (Homo sapiens) (UniProt P03372); assay: qHTS assay for small molecule antagonists of estrogen receptor alpha signaling (AID 588513; active means well fitted curve in the direction sought with a large enough effect in the signal ratio, with a control signal flat, not every such curve was filed as active; inconclusive means small, poorly fitted or top-dose-only effect, or effect the other way, or a change in a side signal; inactive means no such curve, though single readings can be large or run the other way; the % refers to the signal ratio; further: potency means the concentration at half of the fitted maximal effect)
Method in brief: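 ER-alpha-UAS-bla GripTite HEK 293 cells in 2% charcoal/dextran-treated FBS medium; compounds titrated (1:2, duplicate), then stimulated with 0.5 nM 17-beta-estradiol for 18 h at 37C. CCF4 beta-lactamase fluorescence; Hill-fit IC50 and efficacy.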

[10] = target: Glucocorticoid receptor (Homo sapiens) (UniProt P04150); assay: qHTS assay for small molecule agonists of glucocorticoid receptor signaling (AID 588532; active means well fitted curve in the direction sought with a large enough effect in the signal ratio, with a control signal flat; inconclusive means small, poorly fitted or top-dose-only effect, or a change in a side signal; inactive means no such curve, though single readings can be large or run the other way; the % refers to the signal ratio;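 further: 100% = dexamethasone at 0.1 µM and 0% = DMSO only wells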); settings: HeLa MMTV-bla, beta-lactamase ratio, agonist, 18 h; activation: active compounds read high, percent of dexamethasone control, DMSO zero
Method in brief: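 Agonist-mode qHTS: GRE-driven beta-lactamase in HeLa cells exposed 18 h to titrated compounds (up to 92 uM), then CCF4 ratio read after 2 h at RT; Hill-fitted EC50, efficacy relative to 0.1 uM dexamethasone.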

[11] = target: Peroxisome proliferator-activated receptor delta (Homo sapiens) (UniProt Q03181); assay: qHTS assay for small molecule agonists of peroxisome proliferator-activated receptor delta signaling (AID 588534; calls by dose curve;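 further: 0% = DMSO basal wells and 100% = positive control agonist at 10 µM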)
Method in brief: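 Cell-based beta-lactamase reporter assay run in agonist mode: cells seeded and incubated 5 hrs at 37 C, compounds added and incubated 18 hrs at 37 C. CCF4 dye fluorescence read after 2 hrs at RT; EC50 and efficacy from Hill fits.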

[12] = target: Thyroid hormone receptor beta (Homo sapiens) (UniProt P10828); assay: qHTS assay for small molecule agonists of thyroid hormone receptor beta signaling (AID 588545; calls by dose curve;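 further: 0% = DMSO only and 100% = 10 nM T3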)
Method in brief: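 TR-UAS-bla GripTite HEK 293 cells (2500/well, medium with 2% charcoal/dextran FBS) were treated in agonist mode for 18 h at 37 C, titrated. Beta-lactamase was read by CCF4 ratio after 2 h; normalized to 10 nM T3 (100%) and DMSO, Hill-fitted for EC50 and efficacy.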

[13] = target: Voltage-gated inwardly rectifying potassium channel KCNH2 (Homo sapiens) (UniProt Q12809); assay: qHTS Assay for Small Molecule Inhibitors of the Human hERG Channel Activity (AID 588834);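 further: lower thallium flux fluorescence means stronger hERG block; nearly all actives have a fitted effect of over 50% in size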; further: potency means the concentration at half of the fitted maximal effect
Method in brief: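 U2OS cells BacMam-transduced with hERG, 2000 cells/well, compound ~10 min at 37 °C before stimulation buffer. FluxOR thallium flux fluorescence read kinetically on FDSS; decrease indicates block; AC50 from Hill fits.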

[14] = qHTS assay for small molecule agonists of the antioxidant response element (ARE) signaling pathway (AID 651741; active means well fitted activation curve with a large enough effect in the signal ratio; inconclusive means small, poorly fitted or top-dose-only effect, or effect the other way, or a change in a side signal; the % refers to the signal ratio; further: potency means the concentration at half of the fitted maximal effect; on activation: % of control where 0% means no effect)
Method in brief: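 Seeding 2,000 ARE-bla HepG2 cells per well preceded a 5 h incubation at 37 C/5% CO2 and a 16 h compound exposure at 37 C. Beta-lactamase reporter activity was then quantified by fluorescence after 2 h with LiveBLAzer B/G FRET substrate.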

[15] = qHTS assay for small molecule activators of the p53 signaling pathway (AID 651743; active means well fitted activation curve with a large enough effect in the signal ratio, not every such curve was filed as active; inconclusive means small, poorly fitted or top-dose-only effect, or a change in a side signal; the % refers to the signal ratio; further: % of control where 0% means no effect); settings: HCT-116 p53RE-bla, beta-lactamase FRET ratio, 16 h; activation: active compounds read high
Method in brief: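 Screen for p53 pathway agonists uses stably transfected p53RE-bla HCT-116 cells, 4,000 per well, treated 16 h at 37 C with compounds in DMSO.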

[16] = qHTS assay for small molecule disruptors of the mitochondrial membrane potential - 1 hr assay (AID 651754; calls by dose curve; further: nearly all actives have a fitted effect of over 35% in size; further: potency means the concentration at half of the fitted maximal effect)
Method in brief: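 HepG2 cells, attached overnight at 37C, were exposed to compound or DMSO vehicle for 1 hr at 37C, 5% CO2, then stained with Mito-MPS dye for 30 min. Red aggregate versus green monomer fluorescence reports membrane potential.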

[17] = target: Nuclear receptor ROR-gamma (Homo sapiens) (UniProt P51449); assay: qHTS assay for small molecule antagonists of the retinoid-related orphan receptor gamma (ROR-gamma) signaling pathway (AID 651802); further: nearly all actives have a fitted effect of over 60% in size; further: potency means the concentration at half of the fitted maximal effect
Method in brief: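 CHO cells carrying TET-inducible ROR-gamma and an ROR response element–luciferase reporter were exposed to compound, then induced with doxycycline. After 16hr at 37C, luminescence was read; lower signal indicates antagonism.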

[18] = qHTS assay for small molecule antagonists of the retinoid-related orphan receptor gamma (ROR-gamma) signaling pathway - cell viability counter screen (AID 720652; active means well fitted curve in the direction sought with a large enough effect in the repeat runs; inconclusive means weak or mixed curves; inactive means no such curve, though single readings can be large; an effect the other way counts as inactive or inconclusive;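 further: compound exposure lasted 16 hr before ATP read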; further: potency means the concentration at half of the fitted maximal effect)
Method in brief: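 Counter screen in CHO cells carrying TET-inducible ROR-gamma and an ROR response element-luciferase reporter; cells plated 5 hr, compound pinned, doxycycline added, then 16 hr at 37 C. Viability read as intracellular ATP by CellTiter-Glo luminescence.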

[19] = qHTS assay for cell viability of HEK293 cells (AID 743288); settings: ATP luminescence (CellTiter-Glo), 18 h; max response: active compounds read low; further: nearly all actives have a fitted effect of over 50% in size; further: potency means the concentration at half of the fitted maximal effect; on max response: on the % scale 0 is the no-effect control and ±100 the full control effect
Method in brief: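 Parental HEK293 cells, 2,000 per well, preincubated at least 5 h at 37 C, then exposed to compounds in DMSO for 18 h at 37 C. Viability by CellTiter-Glo ATP luminescence after 30 min at room temperature.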

[20] = target: Vitamin D3 receptor (Homo sapiens) (UniProt P11473); assay: qHTS assay for small molecule agonists of vitamin D receptor signaling (AID 588543; calls by dose curve;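 further: 0% = DMSO basal and 100% = reference agonist control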)
Method in brief: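 VDR-UAS-bla HEK293T cells, 2000/well, 2% charcoal-stripped FBS; compound titration 16 h at 37 C; CCF4 beta-lactamase ratio read. Normalized to 50 nM 1-alpha,25-dihydroxyvitamin D3 (100%) and DMSO; Hill fit gives EC50, efficacy.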

Chain of Voltage-gated inwardly rectifying potassium channel KCNH2 (Homo sapiens) (Q12809 whole entry, looked up): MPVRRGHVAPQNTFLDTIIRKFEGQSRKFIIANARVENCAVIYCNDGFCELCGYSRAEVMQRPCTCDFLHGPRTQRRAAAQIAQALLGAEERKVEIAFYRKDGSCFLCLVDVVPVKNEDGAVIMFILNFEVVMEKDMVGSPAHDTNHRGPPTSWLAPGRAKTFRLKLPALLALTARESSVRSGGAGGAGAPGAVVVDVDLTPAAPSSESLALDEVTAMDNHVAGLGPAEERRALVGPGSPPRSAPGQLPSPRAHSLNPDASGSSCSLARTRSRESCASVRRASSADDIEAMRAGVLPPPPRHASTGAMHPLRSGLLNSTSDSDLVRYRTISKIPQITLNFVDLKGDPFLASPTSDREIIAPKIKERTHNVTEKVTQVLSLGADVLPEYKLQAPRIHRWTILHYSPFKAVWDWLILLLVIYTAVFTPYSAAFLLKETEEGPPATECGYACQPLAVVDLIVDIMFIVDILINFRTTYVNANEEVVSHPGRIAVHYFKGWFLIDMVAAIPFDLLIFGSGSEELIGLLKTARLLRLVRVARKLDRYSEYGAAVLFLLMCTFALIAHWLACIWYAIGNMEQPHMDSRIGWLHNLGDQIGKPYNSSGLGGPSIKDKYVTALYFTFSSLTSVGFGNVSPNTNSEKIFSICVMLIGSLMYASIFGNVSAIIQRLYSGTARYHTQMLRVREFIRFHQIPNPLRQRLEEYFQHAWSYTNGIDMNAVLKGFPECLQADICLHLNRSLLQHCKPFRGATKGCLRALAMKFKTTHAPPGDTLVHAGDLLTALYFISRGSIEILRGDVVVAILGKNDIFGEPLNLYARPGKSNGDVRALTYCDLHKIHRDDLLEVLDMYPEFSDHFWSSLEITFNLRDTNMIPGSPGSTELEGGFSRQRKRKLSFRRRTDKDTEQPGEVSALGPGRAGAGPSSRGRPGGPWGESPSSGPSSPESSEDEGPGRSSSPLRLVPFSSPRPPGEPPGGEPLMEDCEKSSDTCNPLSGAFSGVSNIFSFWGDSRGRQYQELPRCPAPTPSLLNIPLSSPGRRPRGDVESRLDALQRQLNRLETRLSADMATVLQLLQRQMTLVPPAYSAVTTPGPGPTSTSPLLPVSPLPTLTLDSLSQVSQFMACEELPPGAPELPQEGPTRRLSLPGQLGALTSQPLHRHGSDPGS
Chain of Estrogen receptor (Homo sapiens) (P03372 whole entry, looked up): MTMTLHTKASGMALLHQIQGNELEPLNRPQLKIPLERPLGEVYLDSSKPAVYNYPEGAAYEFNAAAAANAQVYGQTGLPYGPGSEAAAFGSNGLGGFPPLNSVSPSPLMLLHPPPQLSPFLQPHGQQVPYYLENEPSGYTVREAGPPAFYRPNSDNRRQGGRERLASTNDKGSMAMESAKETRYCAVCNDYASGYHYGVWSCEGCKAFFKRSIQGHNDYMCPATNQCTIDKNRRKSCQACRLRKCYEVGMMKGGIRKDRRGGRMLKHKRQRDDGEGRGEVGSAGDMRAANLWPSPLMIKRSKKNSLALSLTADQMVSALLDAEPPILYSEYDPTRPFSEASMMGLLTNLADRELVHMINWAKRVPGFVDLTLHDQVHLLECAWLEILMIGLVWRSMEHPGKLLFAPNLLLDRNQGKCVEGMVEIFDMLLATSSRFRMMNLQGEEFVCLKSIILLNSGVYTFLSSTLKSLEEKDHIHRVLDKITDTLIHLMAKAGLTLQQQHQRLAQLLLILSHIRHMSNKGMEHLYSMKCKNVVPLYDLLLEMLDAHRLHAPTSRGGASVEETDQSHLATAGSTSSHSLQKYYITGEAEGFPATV
Chain of Nuclear receptor ROR-gamma (Homo sapiens) (P51449 whole entry, looked up): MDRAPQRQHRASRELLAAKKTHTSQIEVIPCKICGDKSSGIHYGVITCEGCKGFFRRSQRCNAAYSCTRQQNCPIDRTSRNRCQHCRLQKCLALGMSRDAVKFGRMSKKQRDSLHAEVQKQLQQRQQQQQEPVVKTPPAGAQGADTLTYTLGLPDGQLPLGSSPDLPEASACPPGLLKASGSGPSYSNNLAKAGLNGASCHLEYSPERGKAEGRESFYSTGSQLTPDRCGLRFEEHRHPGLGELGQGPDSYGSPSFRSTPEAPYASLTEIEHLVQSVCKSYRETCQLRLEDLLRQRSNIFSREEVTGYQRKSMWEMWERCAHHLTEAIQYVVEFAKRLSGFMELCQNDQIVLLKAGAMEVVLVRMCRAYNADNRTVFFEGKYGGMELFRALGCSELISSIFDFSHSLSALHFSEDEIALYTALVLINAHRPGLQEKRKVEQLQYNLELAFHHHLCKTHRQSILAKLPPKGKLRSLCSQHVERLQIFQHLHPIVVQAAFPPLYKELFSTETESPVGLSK
Chain of Thyroid hormone receptor beta (Homo sapiens) (P10828 whole entry, looked up): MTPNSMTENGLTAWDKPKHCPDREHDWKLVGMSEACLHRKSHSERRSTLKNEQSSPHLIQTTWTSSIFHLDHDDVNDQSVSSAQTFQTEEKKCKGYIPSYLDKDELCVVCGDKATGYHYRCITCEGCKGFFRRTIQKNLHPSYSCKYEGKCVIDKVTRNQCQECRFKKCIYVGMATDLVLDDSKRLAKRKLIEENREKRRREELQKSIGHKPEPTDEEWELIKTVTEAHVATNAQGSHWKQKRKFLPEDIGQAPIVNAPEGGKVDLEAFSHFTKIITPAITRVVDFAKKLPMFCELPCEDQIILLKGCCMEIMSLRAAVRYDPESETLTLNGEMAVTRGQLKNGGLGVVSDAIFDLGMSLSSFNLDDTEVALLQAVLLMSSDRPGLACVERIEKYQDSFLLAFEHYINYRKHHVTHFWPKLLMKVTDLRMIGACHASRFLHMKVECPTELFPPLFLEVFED
Chain of Vitamin D3 receptor (Homo sapiens) (P11473 whole entry, looked up): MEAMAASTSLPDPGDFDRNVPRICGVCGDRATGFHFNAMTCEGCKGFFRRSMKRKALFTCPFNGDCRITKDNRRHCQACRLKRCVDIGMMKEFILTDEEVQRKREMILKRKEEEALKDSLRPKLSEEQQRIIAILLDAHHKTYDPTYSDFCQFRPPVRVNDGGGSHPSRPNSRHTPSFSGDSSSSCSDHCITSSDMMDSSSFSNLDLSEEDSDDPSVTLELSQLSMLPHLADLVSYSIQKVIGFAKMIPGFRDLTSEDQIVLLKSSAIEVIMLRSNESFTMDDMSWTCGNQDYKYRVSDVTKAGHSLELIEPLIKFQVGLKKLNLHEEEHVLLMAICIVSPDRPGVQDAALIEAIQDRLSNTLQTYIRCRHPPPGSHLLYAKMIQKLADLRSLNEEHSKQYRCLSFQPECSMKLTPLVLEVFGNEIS
Chain of Peroxisome proliferator-activated receptor delta (Homo sapiens) (Q03181 whole entry, looked up): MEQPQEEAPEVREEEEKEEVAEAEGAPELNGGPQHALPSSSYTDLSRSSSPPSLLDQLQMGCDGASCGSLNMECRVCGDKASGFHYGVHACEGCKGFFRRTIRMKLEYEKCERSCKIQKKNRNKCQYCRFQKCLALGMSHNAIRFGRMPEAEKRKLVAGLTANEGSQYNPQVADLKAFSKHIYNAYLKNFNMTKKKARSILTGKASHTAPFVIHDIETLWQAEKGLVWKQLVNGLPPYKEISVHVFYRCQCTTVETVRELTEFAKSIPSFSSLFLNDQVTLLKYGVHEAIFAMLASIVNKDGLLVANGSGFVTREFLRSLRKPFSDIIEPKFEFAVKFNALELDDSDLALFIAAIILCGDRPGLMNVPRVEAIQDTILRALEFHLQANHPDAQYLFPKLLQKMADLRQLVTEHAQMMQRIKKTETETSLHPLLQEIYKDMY
Chain of Glucocorticoid receptor (Homo sapiens) (P04150 whole entry, looked up): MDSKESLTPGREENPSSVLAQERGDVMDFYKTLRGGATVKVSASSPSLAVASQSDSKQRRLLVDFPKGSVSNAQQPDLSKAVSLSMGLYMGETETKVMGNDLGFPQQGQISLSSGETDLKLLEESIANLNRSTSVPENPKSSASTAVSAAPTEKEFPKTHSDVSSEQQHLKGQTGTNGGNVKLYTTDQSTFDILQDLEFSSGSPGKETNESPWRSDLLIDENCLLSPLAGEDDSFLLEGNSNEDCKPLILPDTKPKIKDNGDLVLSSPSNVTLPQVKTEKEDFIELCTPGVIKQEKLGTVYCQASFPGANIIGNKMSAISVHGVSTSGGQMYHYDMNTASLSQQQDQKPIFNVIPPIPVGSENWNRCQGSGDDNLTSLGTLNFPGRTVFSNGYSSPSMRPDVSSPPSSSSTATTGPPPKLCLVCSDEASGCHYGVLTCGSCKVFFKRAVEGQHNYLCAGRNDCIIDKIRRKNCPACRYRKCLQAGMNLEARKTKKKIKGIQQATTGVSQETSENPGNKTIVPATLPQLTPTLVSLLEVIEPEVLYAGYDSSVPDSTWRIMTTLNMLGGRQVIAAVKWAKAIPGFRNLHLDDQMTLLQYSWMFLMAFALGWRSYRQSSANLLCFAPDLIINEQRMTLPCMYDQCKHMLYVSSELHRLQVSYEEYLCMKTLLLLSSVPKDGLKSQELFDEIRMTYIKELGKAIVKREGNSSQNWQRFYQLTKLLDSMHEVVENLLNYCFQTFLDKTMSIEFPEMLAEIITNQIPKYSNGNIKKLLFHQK

In the case of `O=C(O)C1C(C(=O)O)C2(Cl)C(Cl)=C(Cl)C1(Cl)C2(Cl)Cl` (stereo unspecified), the caspase-3 activation [1] is reported as -0.527%, the caspase-3 activation [2] is reported as -0.161% and the Potency [3] is reported as “inactive”. For the same compound, the Potency [4] was “inactive”, the Potency [5] was “inactive” and the Potency [6] was “inactive”. The Potency [7] was “inactive”, the Potency [8] was “inactive” and the Potency [9] was “inactive”. For the same compound, the activation [10] was -1.68%, the outcome [11] was “inactive” and the Potency [12] was “inactive”. The Potency [13] was “inactive”, the Potency [14] was “inactive” and the activation [15] was -3.18%. The Potency [16] was “inactive”, the Potency [17] was “inactive” and the Potency [18] was “inactive”. It also gave a max response [19] of 0.0125%.

For `O=C(CCl)c1ccccc1`, the caspase-3 activation [1] was -8.71%, the caspase-3 activation [2] was -5.13% and the Potency [3] was 50.1 µM (active). For the same compound, the Potency [4] was 25.1 µM (active), the Potency [5] was 10 µM (active) and the Potency [6] was 15.8 µM (active). For the same compound, the Potency [7] was 12.6 µM (active), the Potency [8] was 12.6 µM (active) and the activation [10] was 5.85% and 11.4%. The outcome [11] was “inactive”, the outcome [20] was “inactive” and the Potency [12] was “inactive”. The Potency [13] was “inactive”, the Potency [14] was 61.1 µM (active) and the Potency [16] was “inactive”. The Potency [17] was 16.8 µM (active), the Potency [18] was 29.8 µM (active) and the Potency [19] was 35.5 µM (active). The max response [19] was -16%.

In the case of `CC(C)CC(C)Nc1ccc(Nc2ccccc2)cc1` (stereo unspecified), the caspase-3 activation [1] is reported as 17.5%, the Potency [5] is reported as 25.1 µM (active) and the Potency [6] is reported as 50.1 µM (active). The Potency [7] was 39.8 µM (active), the Potency [9] was 25.1 µM [inconclusive] (active) and the activation [10] was 4.35%. The outcome [11] was “inactive”, the outcome [20] was “inactive” and the Potency [13] was 20 µM (active). For the same compound, the Potency [14] was 59.6 µM (active), the Potency [17] was 37.6 µM (active) and the Potency [18] was 59.6 µM (active).

With `C[C@@H]1CC[C@@]2(OC1)O[C@H]1[C@@H](O)[C@H]3[C@@H]4CC[C@H]5C[C@@H](O[C@@H]6O[C@H](CO)[C@H](O[C@@H]7O[C@H](CO)[C@@H](O)[C@H](O[C@@H]8OC[C@@H](O)[C@H](O)[C@H]8O)[C@H]7O[C@@H]7O[C@H](CO)[C@@H](O)[C@H](O[C@@H]8O[C@H](CO)[C@@H](O)[C@H](O)[C@H]8O)[C@H]7O)[C@H](O)[C@H]6O)[C@H](O)C[C@]5(C)[C@H]4CC[C@]3(C)[C@H]1[C@@H]2C` the caspase-3 activation [2] was -3.54%, the Potency [5] was 12.6 µM (active) and the Potency [6] was 20 µM (active). The Potency [7] was 25.1 µM (active), the Potency [8] was 15.8 µM (active) and the Potency [9] was 8.91 µM [inconclusive] (active). The Potency [13] was 25.1 µM (active), the Potency [16] was 26.6 µM (active) and the Potency [18] was 11.9 µM (active). The Potency [19] was 25.1 µM (active).

In the case of `[CH3][Hg][Cl]`, the caspase-3 activation [1] is reported as -8.35%, the Potency [5] is reported as 3.98 µM (active) and the Potency [6] is reported as 3.98 µM (active). The Potency [7] was 3.98 µM (active), the Potency [8] was 5.01 µM (active) and the Potency [9] was 39.8 µM [inconclusive] (active). For the same compound, the activation [10] was -4.13%, the Potency [13] was 25.1 µM (active) and the Potency [14] was 23.7 µM (active). The Potency [16] was 21.1 µM (active), the Potency [17] was 6.68 µM (active) and the Potency [18] was 10.6 µM (active). For the same compound, the Potency [19] was 39.8 µM (active).

For `Nc1ccccc1C(=O)OCCc1ccccc1`, the caspase-3 activation [1] was -5.89%, the caspase-3 activation [2] was -2.95% and the Potency [3] was “inactive”. For the same compound, the Potency [4] was “inactive”, the Potency [5] was “inactive” and the Potency [6] was “inactive”. The Potency [7] was “inactive”, the Potency [8] was “inactive” and the outcome [20] was “inactive”. For the same compound, the Potency [12] was “inactive”, the activation [15] was -0.792% and the Potency [17] was “inactive”. For the same compound, the Potency [18] was “inactive”.
